# Records with an inconclusive call do not appear. Active and inactive are the calls of the source. The call rests on the fitted dose curve; in most records, active means well fitted activation curve with a large enough effect; inconclusive means small, poorly fitted or top-dose-only effect; inactive means no such curve, though single readings can be large or run the other way.
# Test: qHTS assay for re-activators of p53 using a Luc reporter: Hit Validation with no p53 Expressed; on activity change, positive = activation: 0% is about no effect
# Conditions: p53-null cells, luciferase reporter counter-screen; series mostly up to 46.1 µM; activity change, positive = activation: at the top concentration
# Method in brief: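 Counter-screen of primary hits in a cell line not transfected with p53, in Opti-MEM with 10% FBS; compounds at several concentrations (10 mM stock, 1:5; top 46.1 µM in well), 24 h at 37 deg C, 5% CO2. Luminescence read after 10 min with Amplite reagent.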
# Potency means the concentration at half of the fitted maximal effect.
SMILES,"activity change, positive = activation",Potency
Cc1sc2nc(CSC(C)C(=O)Nc3ccccn3)[nH]c(=O)c2c1C (centres undefined),9.27% (inactive),–
COc1ccc(N2CCN(CCCNC(=O)C3(S(=O)(=O)c4ccc(Cl)cc4)CC3)CC2)cc1,-41.7% (inactive),–
CN(Cc1ccccc1)c1ncnc2ccc(Br)cc12,-15.8% (inactive),–
NNC(=O)c1cccc(COc2ccc(Br)cc2)c1,13.2% (inactive),–
c1ccc(COc2ccc(OCCOCCn3cncn3)cc2)cc1,–,1.3 µM (active)
CCOC(=O)c1c(NC(=O)CN2CCCc3ccccc32)sc(C)c1C,75.3% (inactive),–
COc1ccc2nc(NC(=O)Nc3ccccc3OC)sc2c1,-21.1% (inactive),–
Cc1ccnc(NC(=O)CCC2CCCCC2)c1,22.1% (inactive),–
COC(=O)C1=C(C(=O)c2ccccc2)C(c2ccc(OC)c(OC)c2)Nc2nnnn21 (centres undefined),-13.2% (inactive),–
Cc1csc2nc(COC(=O)c3cccc(N(C)C)c3)cc(=O)n12,42.9% (inactive),–
Cc1cc(C(=O)COC(=O)c2ccc(O)cc2)c(C)n1CC(F)(F)F,–,20.6 µM (active)
C/C(=N\N=c1/scc(C)n1Cc1ccco1)c1cccc([N+](=O)[O-])c1,26.8% (inactive),–
CCn1c(C)nc2cc(C(=O)NNC(=O)c3ccc(C)cc3)ccc21,-13.2% (inactive),–
Cc1cc2nc(-c3ccc(SCC(=O)Nc4ccc(S(=O)(=O)NC5CC5)cc4)nc3)[nH]c2cc1C,29.4% (inactive),–
Cc1ccc(NC(=O)c2cc(C)n(-c3ccccc3)c2C)cc1,-27.1% (inactive),–
Cc1cc(C)n2cc(CSc3nc4ccccc4s3)nc2n1,-26.5% (inactive),–
CCCCn1c(/C=N/Nc2nc3ccccc3[nH]2)nc2ccccc21,87% (inactive),–
CS(=O)(=O)n1nc(-c2ccc(Cl)cc2)nc1SCc1ccccc1,68.8% (inactive),–
ON=C1c2cc(OCCN3CCCCC3)ccc2-c2ccc(OCCN3CCCCC3)cc21,-34.7% (inactive),–
Cc1ccc2cc3cc(C(=O)N4CCCCCC4)oc3nc2c1,47.8% (inactive),–

SMILES,"activity change, positive = activation",Potency
C=CCNC(=S)N/N=C(\C)c1ccccn1,-32.4% (inactive),–
O=C(/C=C/c1cccs1)Nc1ccc(Br)cn1,6.73% (inactive),–
CC(C)(C)c1cc(-n2ccnc2)n2ncc(-c3ccc(Cl)cc3)c2n1,27.1% (inactive),–
O=C(COC(=O)c1cccnc1Cl)Nc1ccc(N2CCCCC2)cc1,-51.2% (inactive),–
Fc1cccc(NCc2cn3ccccc3n2)c1,29.4% (inactive),–
COc1ccc(-n2nc([N+](=O)[O-])c(=NCc3ccco3)n2O)cc1,7.46% (inactive),–
Cc1ccc(-c2cc(-c3ccccc3Cl)[nH]n2)c(O)c1,32.1% (inactive),–
O=C(NCC(=O)N1CCN(c2ncccn2)CC1)c1ccc(F)cc1,-6.5% (inactive),–
Cc1cccnc1NC(=O)c1ccc([N+](=O)[O-])o1,83.6% (inactive),–
O=C1CCCC(O)=C1N=Nc1ccc2c(c1)OCO2,13.7% (inactive),–
CCCS(=O)(=O)N1CCC(C(=O)NCCN(CC)c2ccccc2)CC1,-29.3% (inactive),–
CCOC(=O)c1[nH]nc(C(=O)c2ccc(Br)cc2)c1O,-4.51% (inactive),–
O=C(O)C1CC(=O)N(c2ccc(Br)cc2)C1 (centres undefined),40.9% (inactive),–
O=C1NCCCc2c1oc1ccc(O)cc21,25.7% (inactive),–
C=C[C@@H]1c2cc(C)ccc2N(S(=O)(=O)c2ccc(C)cc2)[C@H](c2ccccc2C(F)(F)F)C1(C#N)C#N,13.3% (inactive),–
COc1ccc([N+](=O)[O-])cc1NC(=O)CSCc1ccc(Br)cc1,-9.05% (inactive),–
Cc1ccnc(NC(=O)c2sc3cc(Cl)ccc3c2Cl)c1,3.29% (inactive),–
CC(OC(=O)c1cccc([N+](=O)[O-])c1)C(=O)N1CCc2ccccc21 (centres undefined),-25.6% (inactive),–
CCc1ccc(-n2cc(-c3ccc([N+](=O)[O-])cc3)[nH]c2=S)cc1,56.6% (inactive),–

# Reference: PubChem BioAssay AID624331 (National Center for Advancing Translational Sciences (NCATS), 2012)
